CSC inhib: blocks cancer stem cells; cancer stem cell-like cells viability, luminescence; AID 2717; inhibition, % at 7.5 µM; 300,000 compounds, 1.1% hits; in the data active = inhibition above about 75%; tested in HMLE shEcad cells
Gli-Sufu antag: Gli-Sufu pathway antagonism | Sufu-KO-LIGHT fibroblasts, Gli luciferase reporter luminescence | inhibition, % at 5 µM | 340,000 compounds, 0.74% hits | AID 588413;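 active = inhibition above about 55%, limit read from the data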;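 also: 0% = DMSO-treated cells and 100% = wells with medium but no cells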
Jurkat NFkB inh: inhibitors of the PMA/ionomycin-induced NF-kB reporter in Jurkat cells; PMA/ionomycin-induced NF-kB luciferase reporter, luminescence; inhibition, % at 4 µM; 330,000 compounds, 0.53% hits; AID 435003; in the data active = inhibition above about 50%
Mdm2 MdmX PPI: human Mdm2/MdmX binding inhibition. 330,000 compounds, 3% hits. SaOS-2 split-luciferase Mdm2/MdmX complementation, luminescence. O15151+Q00987. inhibition, % at 8 µM;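 active = inhibition of at least 50% at 8 µM in the primary screen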
Target sequence (O15151 whole entry, looked up): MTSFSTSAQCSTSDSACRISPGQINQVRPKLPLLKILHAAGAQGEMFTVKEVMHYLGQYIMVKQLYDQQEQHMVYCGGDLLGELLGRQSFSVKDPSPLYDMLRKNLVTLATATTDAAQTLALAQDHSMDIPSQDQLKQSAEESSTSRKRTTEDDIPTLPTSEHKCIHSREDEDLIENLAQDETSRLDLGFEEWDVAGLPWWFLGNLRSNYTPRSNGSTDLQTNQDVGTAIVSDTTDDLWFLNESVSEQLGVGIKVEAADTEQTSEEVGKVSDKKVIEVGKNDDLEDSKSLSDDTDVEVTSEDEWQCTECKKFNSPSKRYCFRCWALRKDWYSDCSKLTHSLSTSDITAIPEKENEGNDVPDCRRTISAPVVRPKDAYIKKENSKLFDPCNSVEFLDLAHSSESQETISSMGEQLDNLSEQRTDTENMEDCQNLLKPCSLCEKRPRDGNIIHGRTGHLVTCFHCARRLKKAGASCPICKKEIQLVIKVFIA
Target sequence (Q00987 whole entry, looked up): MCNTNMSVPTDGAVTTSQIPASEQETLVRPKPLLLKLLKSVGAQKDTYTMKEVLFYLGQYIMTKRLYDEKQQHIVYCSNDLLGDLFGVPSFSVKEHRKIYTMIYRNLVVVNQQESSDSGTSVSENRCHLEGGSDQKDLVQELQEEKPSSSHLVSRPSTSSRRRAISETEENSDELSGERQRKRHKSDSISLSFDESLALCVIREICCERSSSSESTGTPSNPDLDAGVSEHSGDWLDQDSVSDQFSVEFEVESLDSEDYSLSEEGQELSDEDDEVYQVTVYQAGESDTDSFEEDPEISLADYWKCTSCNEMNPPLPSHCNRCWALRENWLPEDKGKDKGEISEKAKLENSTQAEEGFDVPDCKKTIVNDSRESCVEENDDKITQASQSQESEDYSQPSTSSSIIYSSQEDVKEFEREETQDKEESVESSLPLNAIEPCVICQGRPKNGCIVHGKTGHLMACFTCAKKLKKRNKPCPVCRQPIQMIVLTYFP
697 NFkB inh: lowers PMA/ionomycin-induced NF-kB signal in 697 B cells; AID 435022; 330,000 compounds, 0.33% hits; 697 B-cell NF-kB luciferase reporter, 16 h; inhibition, % at 4 µM; in the data active = inhibition above about 35%
Beta apoptosis: beta cell apoptosis inhibition. protection from apoptosis, % (test concentration not listed). 300,000 compounds, 0.8% hits. AID 435005. INS-1E cytokine-induced death, ATP luminescence, 48 h; percent of positive-control rescue, neutral wells zero;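 active = Every replicate reaches about 75%, or at least half do and their mean reaches it too, limit read from the data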;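 also: 0% = cytokine-treated negative control wells and 100% = positive control rescue; higher means more ATP so stronger rescue from cytokine killing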
Mdm2-MdmX conf: confirmation of human Mdm2/MdmX interaction inhibitors. inhibition, % at 8 µM. 10,000 compounds, 55% hits. Mdm2-MdmX binding, luminescent assay. shares compounds with Mdm2 MdmX PPI; in the data active = inhibition above about 40%
FLuc counter: inhibits full-length luciferase, flagging false Mdm2/MdmX hits; shares compounds with Mdm2 MdmX PPI; SaOS-2 full-length luciferase counterscreen, luminescence; inhibition, % at 8 µM; 6,200 compounds, 77% hits; AID 504607;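 active = mean inhibition at 8 µM reaching about 37%, which flags the compound as non-specific, limit read from the data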;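 also: p53-null SaOS-2 cells with luciferase driven by a doxycycline-inducible promoter; compound on cells about two nights before reading with doxycycline added after day one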
An asterisk follows results filed as active; ? = inconclusive; . = no result shown. Most compounds without a hit are left out; they make up all but 4.5% or so of the library.

SMILES	CSC inhib	Gli-Sufu antag	Jurkat NFkB inh	Mdm2 MdmX PPI	697 NFkB inh	Beta apoptosis	Mdm2-MdmX conf	FLuc counter
Cc1cc(C)c(C#N)c(SCc2ccccc2)n1	.	-8	7	6	-1	-4	.	.
Cc1ccc(/C(N)=N/OC(=O)/C=C/c2ccccc2)cc1	.	-12	-16	-10	-18	1	.	.
COC(=O)c1cc(Cl)c(NC(=O)C(C)C)cc1OC	-11	-1	0	7	-9	2	.	.
Clc1ccc2c(c1)C(N1CCNCC1)Cc1ccccc1S2 (stereo not given)	-6	4	5	101*	-20	27	100*	39*
COc1ccc(Cn2c(C)c(C)c(C#N)c2NC(=O)Nc2cccc(C)c2)cc1	-6	4	0	54*	25	-6	7	.
CC(C)(C)OC(=O)NCc1ccc(NC(=O)c2nc[nH]c2C(=O)NCCCCNC(=O)c2[nH]cnc2C(=O)Nc2ccc(CNC(=O)OC(C)(C)C)cc2)cc1	120*	36	11	96*	0	71	7	.
CCN(CC)c1ccc(NC(=O)c2ccc(S(=O)(=O)N3CCOCC3)cc2)cc1	-12	3	-15	17	-13	-5	.	.
N=c1n(CCCOc2ccccc2Cl)c2ccccc2n1CC(N)=O	-5	-4	-6	65*	-13	5	42*	63*
O=[N+]([O-])c1ccc(-c2c(O)c3ccccc3c3nc4ccccc4nc23)cc1	42	12	8	65*	-22	27	12	.
O=C(Nc1ccccc1)C1=C[C@@H](C2CCCCC2)C[C@@H](OCc2ccc(CO)cc2)O1	46	27	-14	96*	-211	1	76*	24
Clc1ccc(-[n+]2c(-c3cccc(Br)c3)[nH]c3nc4ccccc4nc32)cc1	-1	23	11	61*	-11	40	15	.
O=C(O)c1ccc(NNC(=S)Nc2cc(C(F)(F)F)ccc2Cl)cc1	37	19	19	9	-58	-15	.	.
CS(=O)(=O)c1nc(-c2ccco2)cc(C(F)(F)F)n1	112*	.	29	100*	-66	80*	100*	2
Cc1ccc2occ(/C=N/NC(=O)c3ccccc3O)c(=O)c2c1	-7	-4	16	81*	-19	42	66*	46*
O=C(NC1CCCC1)c1cc2nc(-c3ccccc3)cc(-c3ccccc3)n2n1	23	0	2	55*	28	22	15	.
COc1ccccc1[C@H]1C(c2cccc(C)c2)=NN(c2ccccc2)[C@@H]1CO	.	50	.	56*	-9	.	36	.
COc1cc(/C=C/C(=O)OCC(=O)NCc2ccco2)ccc1O	.	17	22	54*	-1	-1	45*	83*
Cn1ccsc1=NC(=O)c1ccc(S(C)(=O)=O)c([N+](=O)[O-])c1	5	6	22	51*	13	-25	23	.
COc1ccc(/C=N/n2cnc3c([nH]c4ccc(Br)cc43)c2=O)cc1CN1CCOCC1	23	4	5	57*	-2	10	26	.
CCOC(=O)C1CCN(C(=O)COC(=O)CNC(=O)c2ccc(OC)cc2)CC1	-8	-11	4	10	-3	-3	.	.
CCn1c2ccccc2c2nc3cc(S(=O)(=O)N4CCOCC4)ccc3nc21	.	18	.	.	.	.	.	.
CCCCn1c(N)c(N(CC(C)C)C(=O)CSc2nnc(C)n2-c2ccc(OC)cc2)c(=O)[nH]c1=O	.	-7	7	6	13	2	.	.
COc1ccc(OC)c(C(C[N+](=O)[O-])c2c(C)cc3ccccn23)c1 (stereo not given)	23	-1	17	68*	-9	1	49*	11
COc1ccc(C/C(N)=N/OC(=O)CCc2ccccc2)cc1	.	28	13	13	8	-10	.	.
Cc1ccc(NC(=O)CCC(=O)N/N=C/c2ccccc2O)cc1	7	5	13	41	10	68	.	.
SMILES	CSC inhib	Gli-Sufu antag	Jurkat NFkB inh	Mdm2 MdmX PPI	697 NFkB inh	Beta apoptosis	Mdm2-MdmX conf	FLuc counter
Cc1nnc(NC(=O)c2oc3ccccc3c2C)s1	-5	-71	-32	-47	-106	1	.	.
CCN(CC)S(=O)(=O)c1ccc(NC(=O)Nc2cccc(C(F)(F)F)c2)cc1	83*	14	8	94*	-35	98*	87*	35
COc1ccc(C(=O)Nc2cc(C)nn2-c2nc3ccccc3[nH]2)c(OC)c1	-12	-3	7	51*	-6	11	33	.
Cc1cc(Br)cc2c(C(=O)NCC3CCCO3)cc(-c3cccs3)nc12 (stereo not given)	20	-6	-11	56*	-57	13	15	.
Cc1cnc(NC(=O)/C=C/c2ccc(Br)o2)s1	-16	-24	-66	75*	-62	28	0	.
COc1ccc(/C=C2\CCC/C(=C\c3ccc(OC)c(OC)c3OC)C2=O)c(OC)c1OC	.	30	0	23	-43	.	.	.
O=C(COc1ccccc1)Nc1nc(-c2cccs2)cs1	.	1	10	-7	-27	-6	.	.
O=S(=O)(c1ccc2ccccc2c1)N1CCN(C(=S)Nc2ccc(F)cc2)CC1	-10	14	13	22	12	-5	.	.
Cc1ccc2c(SCC(=O)NCc3ccco3)nc(-c3ccc(F)cc3)nc2c1	1	5	8	82*	9	7	-6	.
COc1ccccc1C/C(N)=N/OC(=O)c1ccc2c(c1)OCO2	-8	2	-2	78*	3	-1	41*	70*
CCCCN(CC)CCNC(=O)c1cc2c(=O)n(CC)c3ccccc3c2s1	-2	31	-29	73*	1	5	52*	66*
CCCCn1c(CN2CCN(c3cccc(Cl)c3)CC2)nc2c1c(=O)[nH]c(=O)n2C	-8	14	48	53*	-72	-8	62*	57*
Cc1ccc2oc(=O)c(-c3ccc(O)cc3)c(C)c2c1	1	-19	11	-17	-23	1	.	.
Cc1ccc(C(=O)C(C(=O)/C=C/c2ccccc2)=C2SCCCS2)cc1	?	17	-1	98*	-52	.	90*	54*
Cc1ccc(-c2cc(-c3ccccc3Cl)c(C#N)c(N)n2)o1	0	-11	-5	31	14	-1	.	.
O=C(CSc1nnc(NC2CC2)s1)NN1C(=O)NC2(CCCCC2)C1=O	.	6	-5	10	8	0	.	.
CN1/C(=C\C(=O)C(F)F)C(C)(C)c2ccccc21	11	17	-10	8	-14	-3	.	.

High-throughput results (PubChem)
